Data reported in PubChem BioAssay AID1159580 (chemical genetic matrix, 2015).
Values joined by “and” are separate entries in the source; they are usually repeats but may differ in a detail not shown here. Equal values may be shown once. Hit rate of the full screen: of about 5,500 compounds, about 2,000 (36%) were called active. Not shown: some 18% with an inconclusive outcome. Rule as the data show it: active = normalized growth mostly below about 0.91 (no sharp cut-off); inconclusive = no clear call, values can overlap the other calls; inactive = mostly above about 0.92. This is one part of the list.

Assay: chemical genetic growth profiling, strain panel (AID 1159580);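 also: tested at 20 µM; growth read once vehicle control cultures reached saturation at 30 °C; 1 = growth at the plate median or of vehicle wells; lower values mean less growth of the strain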
Conditions: S. cerevisiae deletion strains, growth OD

Measured: normalized growth

CC(=O)NCc1c(I)c(NC(C)=O)c(I)c(C(=O)O)c1I
inactive: locus YAL013W, strain DEP1, stronger effect = lower value 0.997 | locus YAL021C, strain ccr4, stronger effect = lower value 0.989 | locus YAL026C, strain drs2, stronger effect = lower value 0.997 | locus YAL030W, strain snc1, stronger effect = lower value 1 | locus YBL061C, strain skt5, stronger effect = lower value 0.994 | locus YBR009C, strain hhf1, stronger effect = lower value 0.991 | locus YBR021W, strain FUR4, stronger effect = lower value 1.02 | locus YBR023C, strain chs3, stronger effect = lower value 0.993 | locus YBR171W, strain sec66, stronger effect = lower value 0.995 | locus YBR229C, strain ROT2, stronger effect = lower value 0.999 | locus YBR231C, strain swc5, stronger effect = lower value 1 | locus YBR279W, strain paf1, stronger effect = lower value 0.989 | locus YCL011C, strain gbp2, stronger effect = lower value 1 | locus YCL016C, strain dcc1, stronger effect = lower value 0.993 | locus YCL029C, strain bik1, stronger effect = lower value 0.982 | locus YCL061C, strain MRC1, stronger effect = lower value 0.983 | locus YCL069W, strain vba3, stronger effect = lower value 1 | locus YCR088W, strain abp1, stronger effect = lower value 1 | locus YDL005C, strain med2, stronger effect = lower value 1 | locus YDL035C, strain GPR1, stronger effect = lower value 1.01 | locus YDL040C, strain nat1, stronger effect = lower value 1 | locus YDL074C, strain BRE1, stronger effect = lower value 0.982 | locus YDL101C, strain DUN1, stronger effect = lower value 0.991 | locus YDL134C, strain PPH21, stronger effect = lower value 0.999 | locus YDL185W, strain tfp1, stronger effect = lower value 0.959 | locus YDL192W, strain arf1, stronger effect = lower value 0.99 | locus YDR001C, strain nth1, stronger effect = lower value 1.01 | locus YDR069C, strain doa4, stronger effect = lower value 0.999 | locus YDR101C, strain arx1, stronger effect = lower value 0.996 | locus YDR137W, strain rgp1, stronger effect = lower value 1.01 | locus YDR150W, strain NUM1, stronger effect = lower value 0.995 | locus YDR159W, strain sac3, stronger effect = lower value 0.99 | locus YDR162C, strain NBP2, stronger effect = lower value 0.997 | locus YDR195W, strain ref2 0.989 | locus YDR297W, strain sur2, stronger effect = lower value 0.995 | locus YDR318W, strain mcm21, stronger effect = lower value 0.984 | locus YDR334W, strain swr1, stronger effect = lower value 0.999 | locus YDR335W, strain msn5, stronger effect = lower value 1.01 | locus YDR388W, stronger effect = lower value 0.998 | locus YDR392W, strain spt3, stronger effect = lower value 0.957 | locus YDR502C, strain sam2, stronger effect = lower value 1 | locus YEL003W, strain gim4, stronger effect = lower value 1.01 | locus YEL037C, strain rad23, stronger effect = lower value 1 | locus YEL061C, strain CIN8 (second series), stronger effect = lower value 1 | locus YEL061C, strain CIN8, stronger effect = lower value 0.997 | locus YER015W, strain faa2, stronger effect = lower value 0.987 | locus YER016W, strain bim1, stronger effect = lower value 1 | locus YER110C, stronger effect = lower value 0.996 | locus YER111C, strain swi4, stronger effect = lower value 0.994 | locus YER155C, strain BEM2 (second series), stronger effect = lower value 1.01 | locus YER155C, strain BEM2, stronger effect = lower value 0.998 | locus YER167W, strain BCK2, stronger effect = lower value 1 | locus YFR010W, strain ubp6, stronger effect = lower value 0.998 | locus YGL078C, strain dbp3, stronger effect = lower value 1 | locus YGL086W, strain mad1, stronger effect = lower value 1.02 | locus YGL167C, strain pmr1, stronger effect = lower value 0.992 | locus YGL173C, strain kem1, stronger effect = lower value 0.995 | locus YGL227W, strain vid30, stronger effect = lower value 1 | locus YGL240W, strain doc1, stronger effect = lower value 0.986 | locus YGL248W, strain PDE1, stronger effect = lower value 1.01 | locus YGL253W, strain hxk2, stronger effect = lower value 0.996 | locus YGR078C, strain PAC10, stronger effect = lower value 1 | locus YGR135W, strain pre9, stronger effect = lower value 0.997 | locus YGR229C, strain SMI1, stronger effect = lower value 1 | locus YGR252W, strain gcn5, stronger effect = lower value 1.16 | locus YHR013C, strain ard1, stronger effect = lower value 0.997 | locus YHR027C, strain rpn1, stronger effect = lower value 1.01 | locus YHR030C, strain SLT2, stronger effect = lower value 0.996 and 1.01 | locus YHR079C, strain IRE1 (second series), stronger effect = lower value 0.992 | locus YHR079C, strain IRE1, stronger effect = lower value 1.02 | locus YHR094C, strain hxt1, stronger effect = lower value 0.98 | locus YHR129C, strain ARP1, stronger effect = lower value 0.997 | locus YHR142W, strain chs7, stronger effect = lower value 1.02 | locus YHR200W, strain rpn10, stronger effect = lower value 0.988 | locus YIL066C, strain RNR3, stronger effect = lower value 1 | locus YIL073C, strain SPO22, stronger effect = lower value 0.986 | locus YIL125W, strain kgd1, stronger effect = lower value 0.99 | locus YIR030C, strain dcg1, stronger effect = lower value 0.993 | locus YJL092W, strain hpr5, stronger effect = lower value 0.998 | locus YJL095W, strain BCK1 (second series), stronger effect = lower value 1 | locus YJL095W, strain BCK1, stronger effect = lower value 0.98 and 1.02 | locus YJL115W, strain asf1, stronger effect = lower value 0.993 | locus YJL129C, strain trk1, stronger effect = lower value 0.995 | locus YJL134W, strain LCB3, stronger effect = lower value 1 | locus YJL154C, strain vps35, stronger effect = lower value 1 | locus YJL164C, strain tpk1, stronger effect = lower value 0.996 | locus YJL166W, strain qcr8, stronger effect = lower value 0.991 | locus YJL168C, strain set2, stronger effect = lower value 0.992 | locus YJL187C, strain SWE1 (second series), stronger effect = lower value 0.987 | locus YJL187C, strain SWE1, stronger effect = lower value 1.02 | locus YJR043C, strain POL32, stronger effect = lower value 0.982 | locus YJR066W, strain TOR1, stronger effect = lower value 0.974
